Test results as given in paper PMC7862700, “An all-to-all approach to the identification of sequence-specific readers for epigenetic DNA modifications on cytosine”.

Assays:
Assay in all cases: DAPPL (digital affinity profiling via proximity ligation, sequencing); 10 mM Tris-HCl pH 7.5, 50 mM NaCl, 1 mM DTT, 4% glycerol, room temperature, 30 min; GST-TFs on glutathione beads, 16-mer random dsDNA library, 0.1% formaldehyde crosslink after washing; high values mean tight binding
Conditions in all cases: protein: recombinant; tags: N-terminal GST; dsDNA, one strand shown
ELK1 = target: T1, ELK1 (Homo sapiens, UniProt P19419 1-428)
T1 sequence: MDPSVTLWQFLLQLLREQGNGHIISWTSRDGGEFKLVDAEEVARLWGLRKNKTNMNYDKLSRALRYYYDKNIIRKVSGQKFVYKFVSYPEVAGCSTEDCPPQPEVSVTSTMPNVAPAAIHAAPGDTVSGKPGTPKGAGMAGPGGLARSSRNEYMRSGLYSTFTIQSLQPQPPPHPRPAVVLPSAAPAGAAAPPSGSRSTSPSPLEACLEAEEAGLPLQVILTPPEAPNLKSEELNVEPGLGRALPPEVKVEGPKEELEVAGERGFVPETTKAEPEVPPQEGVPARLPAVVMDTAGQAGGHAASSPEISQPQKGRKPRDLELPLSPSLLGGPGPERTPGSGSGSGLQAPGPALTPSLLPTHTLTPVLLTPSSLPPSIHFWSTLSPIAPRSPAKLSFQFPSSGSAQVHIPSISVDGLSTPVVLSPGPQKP
In short: (§1)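 GST fusions of human transcription factors were expressed in yeast and captured with glutathione beads. Once given DNA barcodes and pooled alongside a tag-only sample, they were incubated for 30 min at room temperature with 200 nmole of a random double-stranded 16-mer DNA library in Tris/NaCl/DTT/glycerol buffer, then washed, crosslinked (0.1% formaldehyde), proximity-ligated, PCR-amplified and sequenced on an Illumina NextSeq500. The binding signal of each hexamer is its read frequency for a factor divided by its frequency for the tag-only sample.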

GABPA = target: T2, GABPA (Homo sapiens, UniProt Q06546 1-454)
T2 sequence: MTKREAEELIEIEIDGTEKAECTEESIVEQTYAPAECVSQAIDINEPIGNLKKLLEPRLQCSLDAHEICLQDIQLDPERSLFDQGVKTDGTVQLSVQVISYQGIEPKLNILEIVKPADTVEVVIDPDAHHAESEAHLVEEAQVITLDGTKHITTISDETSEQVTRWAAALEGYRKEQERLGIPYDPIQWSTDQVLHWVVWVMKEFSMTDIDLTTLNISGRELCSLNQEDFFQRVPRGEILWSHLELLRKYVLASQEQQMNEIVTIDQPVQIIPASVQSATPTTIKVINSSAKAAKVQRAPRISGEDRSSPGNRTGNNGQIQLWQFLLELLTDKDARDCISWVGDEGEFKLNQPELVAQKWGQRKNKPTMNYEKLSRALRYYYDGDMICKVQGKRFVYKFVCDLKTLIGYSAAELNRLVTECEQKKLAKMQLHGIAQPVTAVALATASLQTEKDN
In short: as §1

ERG = target: T3, ERG (Homo sapiens, UniProt P11308 1-479)
T3 sequence: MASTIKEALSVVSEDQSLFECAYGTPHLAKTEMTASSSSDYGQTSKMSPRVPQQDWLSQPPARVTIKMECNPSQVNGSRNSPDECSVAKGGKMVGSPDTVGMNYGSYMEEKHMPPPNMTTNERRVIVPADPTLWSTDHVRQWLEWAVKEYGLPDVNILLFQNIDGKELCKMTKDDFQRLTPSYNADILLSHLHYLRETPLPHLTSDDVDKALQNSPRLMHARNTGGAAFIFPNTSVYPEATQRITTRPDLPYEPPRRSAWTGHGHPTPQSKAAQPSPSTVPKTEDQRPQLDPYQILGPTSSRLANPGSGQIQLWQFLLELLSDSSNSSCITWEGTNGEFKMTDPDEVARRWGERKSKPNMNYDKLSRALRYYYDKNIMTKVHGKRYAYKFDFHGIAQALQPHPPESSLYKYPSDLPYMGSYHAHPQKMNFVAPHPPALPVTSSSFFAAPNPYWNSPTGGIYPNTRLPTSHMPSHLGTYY
In short: as §1

ELF1 = ELF1 (Homo sapiens, UniProt P32519 1-619)
In short: as §1

EHF = target: T4, EHF (Homo sapiens, UniProt Q9NZC4 1-300)
T4 sequence: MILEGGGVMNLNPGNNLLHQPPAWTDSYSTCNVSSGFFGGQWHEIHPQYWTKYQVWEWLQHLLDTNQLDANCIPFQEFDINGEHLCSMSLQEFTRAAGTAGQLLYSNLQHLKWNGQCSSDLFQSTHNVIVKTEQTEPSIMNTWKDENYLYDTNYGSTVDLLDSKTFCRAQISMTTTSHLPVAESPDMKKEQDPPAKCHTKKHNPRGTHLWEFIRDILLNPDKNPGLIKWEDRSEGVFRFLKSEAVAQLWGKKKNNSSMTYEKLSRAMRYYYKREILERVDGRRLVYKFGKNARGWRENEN
In short: as §1

SPIB = SPIB (Homo sapiens, UniProt Q01892 1-262)
In short: as §1

ELK3 = target: T5, ELK3 (Homo sapiens, UniProt P41970 1-407)
T5 sequence: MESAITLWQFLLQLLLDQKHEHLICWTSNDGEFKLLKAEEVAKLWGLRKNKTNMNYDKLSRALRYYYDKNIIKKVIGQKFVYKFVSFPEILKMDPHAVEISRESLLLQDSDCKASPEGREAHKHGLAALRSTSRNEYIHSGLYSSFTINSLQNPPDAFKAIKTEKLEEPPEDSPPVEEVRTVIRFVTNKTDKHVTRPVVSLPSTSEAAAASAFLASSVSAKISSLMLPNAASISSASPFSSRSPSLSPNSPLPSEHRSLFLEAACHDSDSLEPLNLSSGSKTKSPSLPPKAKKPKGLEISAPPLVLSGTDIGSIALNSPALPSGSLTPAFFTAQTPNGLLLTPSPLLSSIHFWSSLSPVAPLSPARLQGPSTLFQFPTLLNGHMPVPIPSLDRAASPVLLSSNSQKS
In short: as §1

FEV = target: T6, FEV (Homo sapiens, UniProt Q99581 1-238)
T6 sequence: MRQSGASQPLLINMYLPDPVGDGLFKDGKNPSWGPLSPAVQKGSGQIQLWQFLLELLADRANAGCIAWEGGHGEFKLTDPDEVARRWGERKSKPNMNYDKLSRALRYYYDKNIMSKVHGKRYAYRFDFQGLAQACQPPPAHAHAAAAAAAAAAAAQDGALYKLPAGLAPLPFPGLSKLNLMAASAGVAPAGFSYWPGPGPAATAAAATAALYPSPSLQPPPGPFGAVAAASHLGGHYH
In short: as §1

ETV5 = ETV5 (Homo sapiens, UniProt P41161 1-510)
In short: as §1

ELF4 = ELF4 (Homo sapiens, UniProt Q99607 1-663)
In short: as §1

ELF3 = target: T7, ELF3 (Homo sapiens, UniProt P78545 1-371)
T7 sequence: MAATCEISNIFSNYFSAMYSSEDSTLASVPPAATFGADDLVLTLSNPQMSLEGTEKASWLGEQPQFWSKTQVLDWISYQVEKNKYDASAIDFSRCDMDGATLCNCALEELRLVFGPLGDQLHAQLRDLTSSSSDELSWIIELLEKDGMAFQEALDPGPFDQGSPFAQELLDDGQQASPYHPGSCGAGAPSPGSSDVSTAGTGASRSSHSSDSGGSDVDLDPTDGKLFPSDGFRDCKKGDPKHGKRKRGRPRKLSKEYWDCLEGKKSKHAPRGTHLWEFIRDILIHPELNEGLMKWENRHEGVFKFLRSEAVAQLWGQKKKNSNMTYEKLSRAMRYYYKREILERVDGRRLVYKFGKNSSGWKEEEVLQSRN
In short: as §1

ETV1 = ETV1 (Homo sapiens, UniProt P50549 1-477)
In short: as §1

ERF = target: T8, ERF (Homo sapiens, UniProt P50548 1-548)
T8 sequence: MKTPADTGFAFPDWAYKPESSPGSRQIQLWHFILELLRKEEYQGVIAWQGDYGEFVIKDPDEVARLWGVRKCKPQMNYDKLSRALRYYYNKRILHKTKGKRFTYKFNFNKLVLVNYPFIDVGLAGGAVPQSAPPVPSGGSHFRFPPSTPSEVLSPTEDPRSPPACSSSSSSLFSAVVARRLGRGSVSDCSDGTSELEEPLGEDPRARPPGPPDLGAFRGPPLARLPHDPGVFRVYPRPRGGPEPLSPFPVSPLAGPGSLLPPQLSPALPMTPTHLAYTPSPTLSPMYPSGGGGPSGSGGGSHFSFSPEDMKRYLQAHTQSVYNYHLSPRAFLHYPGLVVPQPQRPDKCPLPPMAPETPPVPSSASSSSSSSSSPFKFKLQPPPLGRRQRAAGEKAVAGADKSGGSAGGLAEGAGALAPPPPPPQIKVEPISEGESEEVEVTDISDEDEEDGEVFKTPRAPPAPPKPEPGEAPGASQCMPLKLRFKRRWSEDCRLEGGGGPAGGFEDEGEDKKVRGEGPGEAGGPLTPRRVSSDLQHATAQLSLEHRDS
In short: as §1

ETV3L = target: T9, ETV3L (Homo sapiens, UniProt Q6ZN32 1-361)
T9 sequence: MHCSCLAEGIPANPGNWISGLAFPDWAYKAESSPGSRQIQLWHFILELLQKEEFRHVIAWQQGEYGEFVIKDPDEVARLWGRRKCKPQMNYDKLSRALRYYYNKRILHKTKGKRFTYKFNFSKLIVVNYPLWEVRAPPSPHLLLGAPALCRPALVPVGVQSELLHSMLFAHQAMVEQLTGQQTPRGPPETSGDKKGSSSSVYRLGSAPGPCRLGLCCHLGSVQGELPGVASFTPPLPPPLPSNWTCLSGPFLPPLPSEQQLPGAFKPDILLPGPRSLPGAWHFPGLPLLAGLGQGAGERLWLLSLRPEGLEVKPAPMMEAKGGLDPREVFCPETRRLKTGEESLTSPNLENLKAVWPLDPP
In short: as §1

ETS2 = target: T10, ETS2 (Homo sapiens, UniProt P15036 1-469)
T10 sequence: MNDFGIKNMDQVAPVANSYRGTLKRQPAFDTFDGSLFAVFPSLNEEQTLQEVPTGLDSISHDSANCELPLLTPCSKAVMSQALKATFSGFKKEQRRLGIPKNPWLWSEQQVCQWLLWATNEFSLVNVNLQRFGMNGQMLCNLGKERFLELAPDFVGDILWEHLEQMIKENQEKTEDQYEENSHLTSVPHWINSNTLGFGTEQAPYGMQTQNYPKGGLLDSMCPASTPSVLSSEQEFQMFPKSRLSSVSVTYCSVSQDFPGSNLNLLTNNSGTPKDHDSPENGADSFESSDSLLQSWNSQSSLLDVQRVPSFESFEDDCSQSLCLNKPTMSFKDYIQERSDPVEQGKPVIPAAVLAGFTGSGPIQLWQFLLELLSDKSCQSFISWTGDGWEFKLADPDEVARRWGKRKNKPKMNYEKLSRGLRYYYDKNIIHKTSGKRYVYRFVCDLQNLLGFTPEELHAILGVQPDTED
In short: as §1

SPDEF = target: T11, SPDEF (Homo sapiens, UniProt O95238 1-335)
T11 sequence: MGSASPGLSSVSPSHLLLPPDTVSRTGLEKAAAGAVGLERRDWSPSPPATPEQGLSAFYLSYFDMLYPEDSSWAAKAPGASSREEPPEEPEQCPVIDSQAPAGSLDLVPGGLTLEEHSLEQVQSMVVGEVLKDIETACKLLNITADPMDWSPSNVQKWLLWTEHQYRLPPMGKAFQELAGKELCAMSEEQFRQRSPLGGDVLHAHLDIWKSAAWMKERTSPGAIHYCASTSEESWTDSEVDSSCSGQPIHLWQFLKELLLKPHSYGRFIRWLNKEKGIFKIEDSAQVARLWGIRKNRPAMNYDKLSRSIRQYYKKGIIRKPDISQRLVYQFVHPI
In short: as §1

ETV7 = target: T12, ETV7 (Homo sapiens, UniProt Q9Y603 1-341)
T12 sequence: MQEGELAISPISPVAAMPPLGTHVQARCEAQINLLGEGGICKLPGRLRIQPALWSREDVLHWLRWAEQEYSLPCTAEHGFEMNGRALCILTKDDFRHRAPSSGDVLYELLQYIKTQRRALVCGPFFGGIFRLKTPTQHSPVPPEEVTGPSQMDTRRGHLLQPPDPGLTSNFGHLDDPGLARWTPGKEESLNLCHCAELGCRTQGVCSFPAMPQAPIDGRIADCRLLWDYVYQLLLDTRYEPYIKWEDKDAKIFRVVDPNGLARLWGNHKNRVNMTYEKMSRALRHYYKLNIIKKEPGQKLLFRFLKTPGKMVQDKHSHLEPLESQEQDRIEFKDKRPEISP
In short: as §1

ETV3 = target: T13, ETV3 (Homo sapiens, UniProt P41162-2 1-143)
T13 sequence: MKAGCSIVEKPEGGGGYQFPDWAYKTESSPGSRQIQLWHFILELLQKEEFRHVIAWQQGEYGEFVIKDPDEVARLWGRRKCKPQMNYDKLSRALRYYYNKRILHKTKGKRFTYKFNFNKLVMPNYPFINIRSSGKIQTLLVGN
In short: as §1

ETV6 = ETV6 (Homo sapiens, UniProt P41212 1-452)
In short: as §1

Chain of ELF1 (P32519 whole entry): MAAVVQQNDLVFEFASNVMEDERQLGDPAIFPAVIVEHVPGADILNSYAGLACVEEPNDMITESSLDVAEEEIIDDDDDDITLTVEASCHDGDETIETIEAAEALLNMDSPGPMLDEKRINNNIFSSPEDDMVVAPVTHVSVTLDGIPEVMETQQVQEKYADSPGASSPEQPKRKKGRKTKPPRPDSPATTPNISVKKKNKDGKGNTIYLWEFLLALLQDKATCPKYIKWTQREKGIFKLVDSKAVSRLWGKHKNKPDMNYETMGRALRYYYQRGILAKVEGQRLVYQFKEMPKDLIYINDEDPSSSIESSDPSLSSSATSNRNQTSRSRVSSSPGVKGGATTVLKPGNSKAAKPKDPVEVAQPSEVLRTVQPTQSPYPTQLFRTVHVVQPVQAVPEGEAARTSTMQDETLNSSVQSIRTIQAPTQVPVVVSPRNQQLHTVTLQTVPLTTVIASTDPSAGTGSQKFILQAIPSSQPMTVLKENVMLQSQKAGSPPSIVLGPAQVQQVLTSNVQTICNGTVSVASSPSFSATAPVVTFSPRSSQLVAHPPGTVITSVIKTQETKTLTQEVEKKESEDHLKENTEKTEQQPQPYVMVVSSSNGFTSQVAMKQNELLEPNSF
Chain of ETV6 (P41212 whole entry): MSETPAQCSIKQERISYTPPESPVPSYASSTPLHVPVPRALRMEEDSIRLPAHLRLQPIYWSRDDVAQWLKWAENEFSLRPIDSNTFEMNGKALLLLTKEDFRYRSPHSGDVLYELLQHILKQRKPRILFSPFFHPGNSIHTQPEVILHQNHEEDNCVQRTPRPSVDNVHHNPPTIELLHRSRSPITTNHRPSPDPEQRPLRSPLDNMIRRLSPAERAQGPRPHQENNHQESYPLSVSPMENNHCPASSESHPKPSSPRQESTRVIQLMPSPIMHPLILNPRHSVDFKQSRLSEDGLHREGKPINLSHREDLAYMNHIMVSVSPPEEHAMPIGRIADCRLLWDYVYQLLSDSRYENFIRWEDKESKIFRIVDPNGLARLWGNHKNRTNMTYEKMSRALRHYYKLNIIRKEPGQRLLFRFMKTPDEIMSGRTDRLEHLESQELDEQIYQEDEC
Chain of SPIB (Q01892 whole entry): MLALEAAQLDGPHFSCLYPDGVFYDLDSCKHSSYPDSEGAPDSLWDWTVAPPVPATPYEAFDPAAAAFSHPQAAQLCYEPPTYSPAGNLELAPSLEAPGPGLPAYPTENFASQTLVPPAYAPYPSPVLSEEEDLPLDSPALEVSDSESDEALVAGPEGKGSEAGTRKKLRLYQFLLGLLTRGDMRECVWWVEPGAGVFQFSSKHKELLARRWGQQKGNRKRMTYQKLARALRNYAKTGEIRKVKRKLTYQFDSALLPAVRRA
Chain of ETV5 (P41161 whole entry): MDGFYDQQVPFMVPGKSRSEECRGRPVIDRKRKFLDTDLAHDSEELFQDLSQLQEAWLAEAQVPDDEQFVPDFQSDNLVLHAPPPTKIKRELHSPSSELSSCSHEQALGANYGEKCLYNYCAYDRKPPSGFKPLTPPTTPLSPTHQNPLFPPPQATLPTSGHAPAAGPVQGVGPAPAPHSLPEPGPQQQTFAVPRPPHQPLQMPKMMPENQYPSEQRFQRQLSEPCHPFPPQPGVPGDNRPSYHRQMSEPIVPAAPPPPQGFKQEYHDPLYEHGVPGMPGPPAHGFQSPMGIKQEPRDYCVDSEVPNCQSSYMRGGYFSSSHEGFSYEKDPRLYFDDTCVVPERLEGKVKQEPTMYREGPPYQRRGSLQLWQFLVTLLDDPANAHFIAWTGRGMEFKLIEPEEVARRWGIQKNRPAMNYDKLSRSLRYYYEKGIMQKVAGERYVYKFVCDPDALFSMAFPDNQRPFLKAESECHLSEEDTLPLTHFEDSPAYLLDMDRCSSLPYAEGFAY
Chain of ELF4 (Q99607 whole entry): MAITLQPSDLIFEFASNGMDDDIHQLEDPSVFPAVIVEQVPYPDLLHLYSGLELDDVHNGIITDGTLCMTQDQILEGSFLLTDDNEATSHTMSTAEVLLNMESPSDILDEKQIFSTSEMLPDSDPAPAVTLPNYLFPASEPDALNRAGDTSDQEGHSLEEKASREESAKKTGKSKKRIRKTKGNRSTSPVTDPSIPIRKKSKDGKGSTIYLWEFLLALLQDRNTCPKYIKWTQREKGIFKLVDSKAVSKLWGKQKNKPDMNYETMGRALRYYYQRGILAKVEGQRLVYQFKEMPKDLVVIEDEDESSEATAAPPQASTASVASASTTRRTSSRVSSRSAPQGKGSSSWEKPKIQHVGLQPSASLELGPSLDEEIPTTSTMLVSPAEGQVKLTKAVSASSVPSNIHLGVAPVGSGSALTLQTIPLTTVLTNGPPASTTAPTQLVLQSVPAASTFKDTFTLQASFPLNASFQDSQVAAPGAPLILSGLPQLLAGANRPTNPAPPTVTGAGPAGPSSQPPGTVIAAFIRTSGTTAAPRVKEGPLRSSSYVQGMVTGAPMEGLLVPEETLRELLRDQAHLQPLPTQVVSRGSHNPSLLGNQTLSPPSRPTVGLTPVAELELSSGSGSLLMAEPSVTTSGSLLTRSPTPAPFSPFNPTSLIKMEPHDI
Chain of ETV1 (P50549 whole entry): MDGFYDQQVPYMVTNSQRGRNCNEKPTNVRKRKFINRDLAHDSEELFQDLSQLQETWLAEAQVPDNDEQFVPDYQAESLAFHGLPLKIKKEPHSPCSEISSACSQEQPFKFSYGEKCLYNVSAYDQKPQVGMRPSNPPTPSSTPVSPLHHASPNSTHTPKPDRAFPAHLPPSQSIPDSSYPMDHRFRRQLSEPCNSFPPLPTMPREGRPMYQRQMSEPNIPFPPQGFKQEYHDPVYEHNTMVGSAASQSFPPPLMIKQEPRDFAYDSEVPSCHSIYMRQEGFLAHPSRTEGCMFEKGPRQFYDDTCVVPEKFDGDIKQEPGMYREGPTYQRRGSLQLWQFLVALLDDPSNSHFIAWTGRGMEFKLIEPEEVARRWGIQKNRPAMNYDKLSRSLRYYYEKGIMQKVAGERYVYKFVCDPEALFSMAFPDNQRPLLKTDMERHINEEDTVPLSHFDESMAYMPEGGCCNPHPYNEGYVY

AGTGCA
binding signal (ELK1): 1.1 fold enrichment (6-mer frequency, TF over GST control) | binding signal (GABPA): 1.1 fold enrichment (6-mer frequency, TF over GST control) | binding signal (ERG): 1.07 fold enrichment (6-mer frequency, TF over GST control) | binding signal (ELF1): 1.07 fold enrichment (6-mer frequency, TF over GST control) | binding signal (EHF): 1.09 fold enrichment (6-mer frequency, TF over GST control) | binding signal (SPIB): 1.08 fold enrichment (6-mer frequency, TF over GST control) | binding signal (ELK3): 1.13 fold enrichment (6-mer frequency, TF over GST control) | binding signal (FEV): 1.15 fold enrichment (6-mer frequency, TF over GST control) | binding signal (ETV5): 1.14 fold enrichment (6-mer frequency, TF over GST control) | binding signal (ELF4): 1.03 fold enrichment (6-mer frequency, TF over GST control) | binding signal (ELF3): 1.16 fold enrichment (6-mer frequency, TF over GST control) | binding signal (ETV1): 1.11 fold enrichment (6-mer frequency, TF over GST control) | binding signal (ERF): 1.12 fold enrichment (6-mer frequency, TF over GST control) | binding signal (ETV3L): 1.03 fold enrichment (6-mer frequency, TF over GST control) | binding signal (ETS2): 1.08 fold enrichment (6-mer frequency, TF over GST control) | binding signal (SPDEF): 1.07 fold enrichment (6-mer frequency, TF over GST control) | binding signal (ETV7): 1.18 fold enrichment (6-mer frequency, TF over GST control) | binding signal (ETV3): 1.05 fold enrichment (6-mer frequency, TF over GST control) | binding signal (ETV6): 1.16 fold enrichment (6-mer frequency, TF over GST control)
